Luc counter – blocks Kinase-Glo luciferase, a counter-screen artifact; Q27757; Kinase-Glo luciferase, ATP luminescence, 8 min; Potency, µM (titrated, usually from 38.3 µM), without a hit: top-dose activity change, negative = inhibition, hits mostly inhibitors; 200,000 tested, 0.28% active; further: nearly all actives have a fitted effect of over 60% in size
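Compounds were added to a substrate mix at pH 7.2 (50 mM imidazole, 10 uM ATP, within the enzyme's linear range), followed by Kinase-Glo detection reagent; luminescence was measured after 8 minutes at ambient temperature.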
Gal4-VP16 FLuc – inhibits Gal4-VP16 luciferase reporter, ROR gamma counter-screen. Drosophila S2 Gal4-VP16 UAS-luciferase, luminescence, 20 h. Potency, µM (series often up to 53.6 µM), for the others: top-dose activity, negative = inhibition, usual class: inhibitors. 310,000 tested, 3.5% active. AID 2546;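 further: Gal4-VP16 expression switched on by copper sulfate through the metallothionein promoter; nearly all actives have a fitted effect of over 50% in size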
RORgamma inh – blocks mouse ROR gamma transcriptional activity | P51450 | Drosophila S2 Gal4-RORgamma UAS-luciferase reporter, 20 h | Potency, µM (doses to about 53.6 µM), without a hit: at the highest dose activity change, negative = inhibition, hits mostly inhibitors | 310,000 tested, 5.4% active; further: nearly all actives have a fitted effect of over 60% in size
Target sequence (P51450 whole entry, looked up, the tested form may be a part): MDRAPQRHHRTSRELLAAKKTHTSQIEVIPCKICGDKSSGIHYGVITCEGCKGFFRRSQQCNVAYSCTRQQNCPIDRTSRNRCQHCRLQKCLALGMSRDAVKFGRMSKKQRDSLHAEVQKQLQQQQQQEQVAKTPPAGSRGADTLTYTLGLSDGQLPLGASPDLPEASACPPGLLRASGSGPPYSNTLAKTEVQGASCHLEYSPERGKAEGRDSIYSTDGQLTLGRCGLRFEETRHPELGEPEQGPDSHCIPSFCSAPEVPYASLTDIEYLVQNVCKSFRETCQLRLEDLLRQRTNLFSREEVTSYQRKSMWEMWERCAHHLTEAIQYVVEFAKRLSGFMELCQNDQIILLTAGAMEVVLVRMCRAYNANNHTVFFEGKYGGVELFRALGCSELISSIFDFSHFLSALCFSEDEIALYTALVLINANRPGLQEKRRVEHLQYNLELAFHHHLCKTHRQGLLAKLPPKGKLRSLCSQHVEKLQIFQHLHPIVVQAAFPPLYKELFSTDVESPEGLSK
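Compounds are pin-transferred onto Drosophila Schneider cells expressing a copper-inducible Gal4–ROR gamma transactivation domain fusion. After 1 hr, copper sulfate is added to 700 uM final; luciferase is read 20 hr later.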
* hit, by the source's call; ? = inconclusive; . = no result given; [ ] = dose if it differs, or a comment. An excerpt weighted towards active compounds, which were near 6.2% of everything screened. The call rests on the fitted dose curve; in most records, active means well fitted curve in the direction sought with a large enough effect; inconclusive means small, poorly fitted or top-dose-only effect, or another doubt; inactive means no such curve, though single readings can be large; an effect the other way counts as inactive or inconclusive. On the % scale 0 is the no-effect control and ±100 the full control effect; potency means the concentration at half of the fitted maximal effect.

SMILES	Luc counter	Gal4-VP16 FLuc	RORgamma inh
CC(=O)N(C)c1ccc(N=Nc2c(C)[nH]n(C(N)=S)c2=O)cc1	0%	3.2µM*	0.35µM*
COC(=O)c1ccc(C(=O)OC)c(NC(=S)N2CCCCC2C)c1 (stereo not drawn)	0%	?	16µM*
CCc1cc(-c2n[nH]c(=S)n2Cc2ccccc2)cs1	-4%	6.3µM*	3.2µM*
O=C(NC1CCSC1=O)c1cccc(C(=O)NC2CCSC2=O)c1 (stereo not drawn)	-1%	4%	-14%
CSCc1ccc(C(=O)NCCSc2ccc(Br)cc2)cc1	.	?	35%
CC(C)c1ccc(NS(=O)(=O)c2cccc3cccnc23)cc1	.	1%	1%
Cc1cc(-c2nnc(CCC(=O)NCc3cc(F)cc(C(F)(F)F)c3)o2)no1	.	20%	?
O=C(NC(=S)Nc1ccccc1N1CCOCC1)c1cccs1	-4%	14µM*	6.3µM*
COC(=O)c1cccc(NC(=O)c2ccc3c(c2)C(=O)N(CC2CCCO2)C3=O)c1 (stereo not drawn)	-6%	-2%	27%
COc1ccc(NC(=O)c2cccc(S(=O)(=O)N3CCOCC3)c2)cc1	.	-5%	24%
O=C(CCC(=O)Nc1ccccc1Cl)NN=C1CCCC1	.	-3%	-40%
CC(=O)N(C1=C(N2CCOCC2)C(=O)c2ccccc2C1=O)c1ccc(C(=O)O)cc1	.	11µM*	?
Cc1ccc2c(Cl)cc(Cl)c(OCC(=O)NCc3ccco3)c2n1	-5%	11µM*	7.1µM*
NC(N)=NCCCC(NC(=O)C(N)Cc1ccc(O)cc1)C(=O)O (stereo not drawn)	-6%	-9%	-4%
CCOCCCNC(=S)NCCNc1nc2ccc(C)cc2cc1C#N	0%	7%	?
O=C(CC(=O)Nc1ccccc1C(F)(F)F)Nc1ccccc1C(F)(F)F	.	-6%	12%
NCCCCCc1nnc(SCc2ccccc2Cl)o1	-3%	0.45µM*	1µM*
O=C(NCc1ccccc1)C(c1cccnc1)N(C(=O)c1ccccn1)c1ccc(F)cc1 (stereo not drawn)	.	4%	-14%
Cc1cc2oc(=O)cc(-c3ccccc3)c2c(C)c1-c1ccoc1	2%[39.9 µM]	-3%	-10%
O=C(NCc1ccccc1)N(Cc1nc2ccccc2c(=O)[nH]1)C1CCCC1	0%	-5%	18%
Cc1ccc(OCC(=O)NCc2cccs2)c([N+](=O)[O-])n1	-2%	-1%	-24%
Cc1ccc(C)c(NC(=O)c2ccc3ccccc3n2)c1	-18%	2%	7%
CCN(CC)C(=S)NC(=O)Cc1ccccc1	-2%	?	6.3µM*
COC(=O)c1ccc2c(=O)n(CCCCCC(=O)O)c(=S)[nH]c2c1	6%	14µM*	7.1µM*
COc1cccc(/C=C2\SC(=S)N(CCC(=O)Nc3ccc(O)cc3)C2=O)c1	.	22%	-7%
SMILES	Luc counter	Gal4-VP16 FLuc	RORgamma inh
Cc1csc(NC(=O)c2c(-c3c(Cl)cccc3Cl)noc2C)n1	-4%	0%	-8%
Cc1ccc2nc(-c3ccccn3)cc(C(=O)NCCc3ccc(F)cc3)c2c1	.	-7%	10µM*
O=c1oc2ccccc2c2c1C1O[C@](c3ccsc3)(Cc3c1ccc1ccccc31)O2	.	0%[10 µM]	?
O=C(O)c1ccc(-c2nc(-c3ccccc3)c(-c3cccs3)[nH]2)cc1	.	4%	21%
N/C(=N\NC(=O)c1cccs1)c1cc2ccccc2oc1=O	1%	7.1µM*	7.1µM*
O=C(N/N=C/c1ccc(-c2ccc(Br)cc2)o1)c1ccc2c(c1)OCO2	0%	10µM*	3.5µM*
Cc1ccc(OCCCn2c(=O)sc3ccccc32)cc1	-3%	-14%	?
CC(=O)Nc1ccc(NS(=O)(=O)c2ccc(-c3cnc(C4CC4)o3)cc2)cc1	.	-11%	21%
C/C(=C\COc1c2ccoc2cc2oc(=O)ccc12)CCC(O)C(C)(C)O (stereo not drawn)	.	-4%	-14%
O=C(Nc1ccncc1)c1ccc(S(=O)(=O)Nc2ccccc2)cc1	0%	3%	1%
CC(CN1CCN(Cc2ccccc2)CC1)OC(=O)c1ccco1 (stereo not drawn)	.	-6%	-2%
COc1cc(OC)cc(C(=O)NC(=S)Nc2ccc3[nH]c(=O)[nH]c3c2)c1	.	2%	3%
CCc1nc2ccccc2c(C(=O)OCC(=O)NC(=O)c2cccn2C)c1C	.	3%	1%
CCOC(=O)C(NC(=O)C1C(C)N1S(=O)(=O)c1ccc(C)cc1)C(=O)OCC (stereo not drawn)	.	1%	-7%
CCCCC1CC(/C(C)=N/NC(N)=O)OC1=O (stereo not drawn)	0%	-7%	-9%
COc1ccc(-c2nnn(CC(=O)N(CC(=O)NC3CCCC3)c3ccccc3F)n2)cc1OC	.	9%	17%
C/C(=N/NC(=O)c1ccncc1)C1=C(O)CC(C)(C)CC1=O	-1%	3%	-27%
CCOC(=O)Cc1csc(/N=C/c2c(O)n(-c3ccc(C)cc3C)c(=O)c3ccccc23)n1	2%	0%	10%
CC(C)(C)C(=O)NC(=S)Nc1ccc(C(F)(F)F)cc1	.	?	4.5µM*
COC(=O)C1=C(C(=O)OC)[C@@H]2N(C)c3ccc(OC)cc3[C@@]23C[C@@H](C(=O)OC)N(S(=O)(=O)c2ccc4c(c2)OCCN4C)C3=N1	2%[7.66 µM]	.	.
CCOc1ccc(S(=O)(=O)N2CCN(CC(O)COc3cccc([N+](=O)[O-])c3)CC2)cc1 (stereo not drawn)	.	5%	34%
Cc1ccc(S(=O)(=O)N2CCN(C(=O)CC(C)n3nc(C)c(Cl)c3C)CC2)cc1 (stereo not drawn)	.	7%	-15%
CN=C(NC1CCCCC1)c1ccc(Cl)cc1	-2%	-20%	0%
CC(=O)c1cccc(NC(=S)NC(=O)c2ccc(C)cc2Cl)c1	-2%	13µM*	11µM*
COc1ccc(C(=O)NCc2n[nH]c(=S)n2-c2ccccc2)cc1OC	18%	-5%	-34%
SMILES	Luc counter	Gal4-VP16 FLuc	RORgamma inh
CC(=O)c1cccc(NC(=S)NC(=O)c2ccc(C)cc2)c1	4%	13µM*	10µM*
CN(C(=O)Cn1cc(C(F)(F)F)ccc1=O)c1c(N)n(Cc2ccccc2)c(=O)[nH]c1=O	.	-13%	12%
CCC(C)C(NC(=O)C(Cc1ccc(O)cc1)NC(=O)C(N)C(C)C)C(=O)NC(Cc1cnc[nH]1)C(=O)N1CCCC1C(=O)NC(Cc1ccccc1)C(=O)O (stereo not drawn)	.	-6%	-1%
Cc1ccc(SCC(=O)c2ccc(CC(=O)O)s2)cc1	.	-24%	1%
O=C(NC(=S)Nc1ccccc1[N+](=O)[O-])c1ccco1	-3%	?	7.9µM*
CC(C)(C)C(=O)NC(=S)Nc1ccccn1	1%	?	13µM*
O=C(CNC(=O)c1ccco1)N/N=C/c1ccccc1[N+](=O)[O-]	11%	3%	12%
COc1cc(-n2c(-c3ccccc3)n[nH]c2=S)c(OC)cc1Cl	1%	-8%	5µM*
Cc1noc(C)c1CN1C(=O)NC(Cc2ccccc2)(Cc2ccccc2)C1=O	1%	-1%	11µM*
CCN(CC)C(=O)Oc1ccc(Cl)c2cccnc12	0%	?	17%
COc1ccc(-n2nnc3c(SCC(=O)Nc4ccc5c(c4)OCCO5)ncnc32)cc1	-9%	?	7.9µM*
O=C(NCc1ccccn1)c1ccc(Cn2c(=S)[nH]c3ccc(Br)cc3c2=O)cc1	1%	-2%	-2%
CSc1cccc(NS(=O)(=O)c2cccc3nsnc23)c1	-5%	-2%	6%
COc1cccc(/C=N/NC(=O)CN2CC(c3ccccc3)CC2=O)c1O (stereo not drawn)	-1%	1.3µM*	0.56µM*
C(=N\Nc1nc2ccccc2[nH]1)/c1ccc2c(c1)OCCO2	.	?	5.6µM*
COc1ccc(OC)c(CC(NC(C)=O)C(=O)NC2CCN(C(=O)c3cccc(C)c3)CC2)c1 (stereo not drawn)	.	-1%	?
N=C1C(c2nc3ccccc3[nH]2)=C(O)CN1C1CCCCC1	.	20%	-42%
